Measurements from PubChem BioAssay (NCI).
This is part of a sample that, as a whole, favours compounds with a hit. Of some 83,000 tested, about 20% had one in any assay.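 Compound tested at a single concentration for 48 hours in 96-well plates; a percent growth value below 10 was scored as active.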 Values without a mark were called inactive. Active and inactive are the calls of the source.

Experiments:
Test in all cases: NCI-60 one-dose screen, 48 h (100 = growth as untreated, 0 = no growth, -100 = all killed)
[1] = tested on: SK-MEL-2 melanoma; details: 10 µM unless noted
[2] = tested on: EKVX NSCLC; details: 10 µM unless noted
[3] = tested on: SN12C renal; details: 10 µM unless noted
[4] = tested on: UO-31 renal; details: 10 µM unless noted
[5] = tested on: TK-10 renal; details: 10 µM unless noted
[6] = tested on: ACHN renal; details: 10 µM unless noted
[7] = tested on: CAKI-1 renal; details: 10 µM unless noted
[8] = tested on: A498 renal; details: 10 µM unless noted
[9] = tested on: CCRF-CEM leukemia; details: 10 µM unless noted
[10] = tested on: MOLT-4 leukemia; details: 10 µM unless noted
[11] = tested on: SR leukemia; details: 10 µM unless noted
[12] = tested on: OVCAR-8 ovarian; details: 10 µM unless noted
[13] = tested on: OVCAR-5 ovarian; details: 10 µM unless noted
[14] = tested on: OVCAR-4 ovarian; details: 10 µM
[15] = tested on: SK-OV-3 ovarian; details: 10 µM unless noted
[16] = tested on: IGROV1 ovarian; details: 10 µM unless noted
[17] = tested on: HS 578T breast; details: 10 µM unless noted
[18] = tested on: NCI/ADR-RES ovarian; details: 10 µM unless noted
[19] = tested on: RPMI-8226 leukemia; details: 10 µM unless noted
[20] = tested on: OVCAR-3 ovarian; details: 10 µM unless noted

| Structure (SMILES) | growth [1] | growth [2] | growth [3] | growth [4] | growth [5] | growth [6] | growth [7] | growth [8] | growth [9] | growth [10] | growth [11] | growth [12] | growth [13] | growth [14] | growth [15] | growth [16] | growth [17] | growth [18] | growth [19] | growth [20] |
| --- | --- | --- | --- | --- | --- | --- | --- | --- | --- | --- | --- | --- | --- | --- | --- | --- | --- | --- | --- | --- |
| Fc1ccc(NC(=S)c2ccccc2)cc1 | 98.3% | 97.5% | 103% | 88.9% | 94.5% | 102% | 89.8% | 72.8% | 94.6% | 99.9% | 102% | 102% | 94.5% | 100% | 117% | 106% | 101% | 108% |  |  |
| CCn1cc(-c2cc(-c3ccc(Cl)cc3)nc(N)n2)c(-c2ccc(Br)cc2)n1 | 62.7% | 78.1% | 84.5% | 67.7% | 80.2% | 46.9% | 51.8% | 92% | 82.9% |  | 69.7% | 84.9% | 68.7% | 82.2% |  | 68.1% | 96.7% | 80.3% | 66.2% | 88.5% |
| C=C(CN=[N+]=[N-])[C@@H]1CC[C@]2(C)[C@H](CC[C@@H]3[C@H]4[C@H]5OC(=O)[C@@]4(CCC5(C)C)CC[C@]32C)[C@@]1(C)CCC#N | 83.4% [100 µM] | 90.6% [100 µM] | 76.2% [100 µM] | 80.2% [100 µM] | 105% [100 µM] | 93.9% [100 µM] | 53.5% [100 µM] | 85.2% [100 µM] | 74.6% [100 µM] | 58% [100 µM] | 64% [100 µM] | 92.2% [100 µM] | 98.3% [100 µM] |  | 75.4% [100 µM] | 106% [100 µM] | 88.5% [100 µM] | 90.8% [100 µM] |  | 82.5% [100 µM] |
| O=C(COc1cccc(/C=C2\Oc3ccccc3C2=O)c1)c1ccc([N+](=O)[O-])cc1 | 92.1% | 95% | 92.6% | 81.2% | 119% | 101% | 108% | 100% | 63.1% |  | 80.9% | 97.1% | 97.1% | 97% | 121% |  | 98.4% | 79.1% | 75.5% | 88.5% |
| COc1ccc(-c2cc(-c3ccc(Cl)cc3)nc(SCCCCCCC(=O)NO)n2)cc1 | 87.1% | 44.2% | 41.3% | 11.8% | 34.7% | 16.1% | 4.58% (active) | 52% | 3.36% (active) |  | 4.61% (active) | 21.1% | 34.1% | 56.5% | 20.1% | 11.1% | 55.5% | 2.26% (active) | 26.5% | 39% |
| C=C(C)[C@@H]1CC[C@]2(c3ncc(C)o3)CC[C@]3(C)[C@H](CC[C@@H]4[C@@](C)(CCC#N)[C@H](C(=C)C)CC[C@]43C)[C@@H]12 | -89.5% [100 µM] (active) | -79.1% [100 µM] (active) | -91.5% [100 µM] (active) | -94.4% [100 µM] (active) | -90.6% [100 µM] (active) | -97.8% [100 µM] (active) | -96.4% [100 µM] (active) | -93.4% [100 µM] (active) | -11.1% [100 µM] (active) | -35.4% [100 µM] (active) | 14.9% [100 µM] | -78.1% [100 µM] (active) | -97.2% [100 µM] (active) |  | -88.4% [100 µM] (active) | -87.6% [100 µM] (active) | -28% [100 µM] (active) | -82.9% [100 µM] (active) |  | -80.4% [100 µM] (active) |
| O=C(N=c1n(-c2ccccc2)nc2n1CCN2C1=NCCN1)c1ccc(Cl)cc1 | 106% | 93.9% | 80.1% | 57.9% | 89.5% | 96.7% | 79.2% | 68.3% | 77.8% |  | 43.6% | 98.7% | 95.9% |  | 90.2% | 58% | 93.1% | 93.6% | 91.9% | 91.7% |
| Cc1cccc(C[C@H](NC(=O)Nc2ccc(Cl)cc2F)C(=O)N[C@@H]2C(=O)N3C[C@H](O)C[C@H]3C(=O)N3CCN(C)C[C@H]3C(=O)N[C@@H](C)C(=O)N3C[C@H](C)C[C@H]3C(=O)O[C@H]2C)c1 | 34.4% | 71.4% | 20.5% | 83.6% | 81.4% | 102% | 59.1% | 23.7% | 57.2% |  | 45% | 26.9% | 38.8% | 15.4% |  | 50.7% | 43% | 107% | 22.6% | 17.2% |
| NC(=O)c1c(NC(=O)COC(=O)Cc2ccccc2F)sc2c1CCC2 | 99.9% | 101% | 109% | 72.6% | 124% | 109% | 99% | 117% | 108% |  | 125% | 39.4% | 111% | 114% | 104% |  | 109% | 110% | 130% | 112% |
| CC(C)=CC/C=C(/C)[C@H]1CC[C@]2(C)[C@@H]1CC[C@@H]1[C@@]3(C)CCCNC(C)(C)[C@@H]3CC[C@]12C | -70% [100 µM] (active) | -71.2% [100 µM] (active) | -85.2% [100 µM] (active) | -82.1% [100 µM] (active) | -67% [100 µM] (active) | -77% [100 µM] (active) | -79.9% [100 µM] (active) | -88.6% [100 µM] (active) | -15.7% [100 µM] (active) |  | 15.2% [100 µM] | -29.5% [100 µM] (active) | -85.9% [100 µM] (active) |  | -66.8% [100 µM] (active) | -74.1% [100 µM] (active) | -50.2% [100 µM] (active) | -69.6% [100 µM] (active) | -40.1% [100 µM] (active) |  |
| Cn1cc(-c2nnc(-c3ccccc3)s2)c2cc(Br)cnc21 | 100% | 62.6% | 90.1% | 61.5% | 88.2% | 66.7% | 53% | 60.2% | -12.6% (active) | 83.4% | 90.7% | 94.4% | 94.9% | 68% |  | 43.7% | 79.9% | 90.4% |  | 84.5% |
| O=C(CCCCCCSc1nc(-c2ccc(Cl)cc2)cc(-c2ccc(Cl)cc2)n1)NO | 92.7% | 50.9% | 26.1% | 8.29% (active) | 30.7% | 15.5% | 13.4% | 81.8% | 5.2% (active) |  | 5.47% (active) | 20.5% | 39.4% | 35.9% | 17.4% | 27.6% | 69.5% | 3.91% (active) | 34.9% |  |
| N=C(N)c1ccc(-c2ccc(-c3ccc(-c4cccs4)s3)s2)cc1F | 114% | 98.8% | 92.7% | 76.5% | 122% | 101% | 93.6% | 0.519% (active) | 26.8% | 91% | 18.6% | 102% | 75.8% | 90.5% |  | 93.5% | 101% | 102% |  | 91.4% |
| Nc1cc(N)c(N=Nc2ccc(S(=O)(=O)O)cc2)cc1N=Nc1ccc(-c2ccc(N=Nc3ccc(O)c(C(=O)O)c3)cc2)cc1 | 103% | 97.1% | 102% | 79.8% | 142% | 99.8% | 90% | 108% | 98% | 102% | 110% | 100% | 108% | 103% | 100% | 104% | 105% | 98.9% |  |  |
| CCCCCCNC(=O)Nc1ncnc2c1ncn2-c1ccccc1 | 91.3% | 92.2% | 97.3% | 58.4% | 94% | 90.7% | 85.8% | 83.1% | 103% |  | 99.5% | 91.3% | 88.9% | 85.3% | 87.5% | 88.1% | 97.6% | 91.1% | 91.4% | 111% |
| CCOC(=O)c1cc(C(=O)c2ccc(OC)c(OC)c2)n2ccc(-c3ccccn3)cc12 | 70.9% | 92.2% | 60.6% | 76.3% | 55.4% | 30% | 78.7% | 42.1% | 111% | 124% | 75.8% | 37% | 84% |  | 6.14% (active) | 54.7% | 64.2% | 65.6% |  | 78.5% |
